Measurements published in the supplement of paper PMC10981050.
“And” between values parts separate entries of the source, which are not always exact repeats. Equal entries are not always repeated.

Key:
Assay in all cases: cell viability relative to vehicle control; higher = less cytotoxic
K562 = details: 10 µM; SRSF2 genotype: SRSF2 wt/wt
Method in brief: (§1)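 After removal of identity-inconsistent compounds, the Selleck bioactive, kinase and epigenetic probe libraries were screened on CRISPR-edited mutant clones and isogenic wild-type clones of four leukaemia lines. Plates were 384-well, each well holding 2000 cells in 50 µL medium and receiving a single 10 µM acoustically dispensed dose. CellTiter-Glo luminescence was read 48 h later, after the supernatant was taken off. Genedata Screener was used to express viability as percent of the on-plate vehicle control.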

MARIMO = details: 10 µM
Method in brief: as §1

MOLM14 = details: 10 µM
Method in brief: as §1

OCI-AML2 = details: 10 µM
Method in brief: as §1

SMILES | cell viability (K562) | cell viability (MARIMO; SRSF2 genotype: SRSF2 P95H/wt) | cell viability (MARIMO; SRSF2 genotype: SRSF2 wt/wt) | cell viability (MOLM14; SRSF2 genotype: SRSF2 P95H/wt) | cell viability (MOLM14; SRSF2 genotype: SRSF2 wt/wt) | cell viability (OCI-AML2; SRSF2 genotype: P95H/wt) | cell viability (OCI-AML2; SRSF2 genotype: wt/wt)
O=C(O[C@@H]1O[C@@H]2COC(=O)c3cc(O)c(O)c(O)c3-c3c(cc(O)c(O)c3O)C(=O)O[C@H]([C@H]1O)[C@@H]2O)c1cc(O)c(O)c(O)c1 [Corilagin] | 81.5% | 86.9% | 81.3% | 86.4% | 82.2% | 103% | 96.2%
O=C(Cc1cccc(OC(F)(F)F)c1)Nc1ccc(CCCCc2nnc(NC(=O)Cc3ccccn3)s2)nn1 | 58.5% | 23.7% | 21.2% | 44.3% | 53.4% | 20.1% | 24.8%
COc1cc2nccc(Oc3ccc(NC(=O)Nc4ccc(F)cc4F)c(F)c3)c2cc1OC | 93.5% | 109% | 112% | 25.1% | 19.4% | 40.2% | 51.5%
O=C(CCCCCCNC(=O)c1cnc(N(c2ccccc2)c2ccccc2)nc1)NO | 52.1% | 17.6% | 35.3% | 2.73% | 2.08% | 0.54% | 1.52%
C[C@@H]1CCN(C(=O)CC#N)C[C@@H]1N(C)c1ncnc2[nH]ccc12 | 99.6% and 112% | 97.6% and 104% | 99.8% and 112% | 85.3% and 95.7% | 104% | 96.5% and 99.1% | 93.8% and 101%
O=C1[C@H](Cc2ccc(O)cc2)N2C(=O)CCN(C(=O)NCc3ccccc3)[C@H]2CN1Cc1cccc2ccccc12 | 47% and 37.9% | 60.6% and 53.5% | 59.4% and 48.2% | 63.6% and 52% | 43.8% and 35.6% | 54.4% and 45.4% | 42.3% and 36.8%
Cc1cc(C)c(Nc2ccnc(Nc3ccc(C#N)cc3)n2)c(C)c1 [Dapivirine (TMC120)] | 45.5% | 86% | 70.6% | 75% | 81.1% | 69% | 31.3%
O=C(NC1CC1)c1cc(-c2cccs2)on1 [Isoxazole 9 (ISX-9)] | 53.5% | 58.5% | 63% | 46.8% | 35.5% | 74.8% | 74.7%
O=C(/C=C/c1ccc(O)c(O)c1/C=C/c1ccc(O)c(O)c1)O[C@H](Cc1ccc(O)c(O)c1)C(=O)O [Salvianolic acid A] | 70.5% | 86.4% | 94.7% | 73.7% | 62.1% | 98.2% | 95%
COc1cc2ncnc(Nc3ccc(F)c(Cl)c3)c2cc1OCCCN1CCOCC1 [Gefitinib (ZD1839)] | – | 63.4% | 63.1% | 39.7% | 45.2% | 53.4% | 50.9%
CCn1cc(C(=O)O)c(=O)c2c(N)c(F)c(NC3CCCCC3)cc21 | 80.6% | 94.2% | 125% | 106% | 117% | 120% | 136%
COc1cc(O)cc(O)c1C(=O)C=Cc1ccccc1 [Cardamonin] | 77.8% | 54.5% | 70.9% | 33.1% | 74.1% | 52.6% | 51.2%
Oc1ccc2c(c1)OC[C@]1(O)Cc3cc(O)c(O)cc3[C@H]21 [Brazilin] | 85.9% | 46.3% | 11.3% | 40.4% | 45.2% | 73.2% | 77.5%
Nc1cc(N)c(N)cc1N | 69.4% | 104% | 109% | 96.3% | 105% | 103% | 103%
CC=C(C)C(=O)OC1C(OC(C)=O)C2(CO)C(O)CC3(C)C(=CCC4C5(C)CCC(OC6OC(C(=O)O)C(OC7OC(CO)C(O)C(O)C7O)C(O)C6OC6OC(CO)C(O)C(O)C6O)C(C)(CO)C5CCC43C)C2CC1(C)C (stereo not given) [Escin] | 48.9% | 90.1% | 90.1% | 53.3% | 67.9% | 23.9% | 31.4%
CN(c1ncccc1CNc1nc(Nc2ccc3c(c2)CC(=O)N3)ncc1C(F)(F)F)S(C)(=O)=O | 27.9% and 21.1% | 10.2% and 11.6% | 3.77% and 4.68% | 0.98% and 1.3% | 0.43% and 0.45% | 1.6% and 2.15% | 13% and 13.3%

SMILES | cell viability (K562) | cell viability (MARIMO; SRSF2 genotype: SRSF2 P95H/wt) | cell viability (MARIMO; SRSF2 genotype: SRSF2 wt/wt) | cell viability (MOLM14; SRSF2 genotype: SRSF2 P95H/wt) | cell viability (MOLM14; SRSF2 genotype: SRSF2 wt/wt) | cell viability (OCI-AML2; SRSF2 genotype: P95H/wt) | cell viability (OCI-AML2; SRSF2 genotype: wt/wt)
NC(=O)Nc1sc(-c2ccc(F)cc2)cc1C(N)=O | 79.8% | 56.3% | 50% | 20.5% | 11% | 20.2% | 26.5%
CNC(=O)c1ccccc1Nc1nc(Nc2ccc(N3CCOCC3)cc2OC)ncc1Cl | 113% | 44.3% | 39.6% | 9.8% | 6.5% | 13.3% | 20.4%
C[C@H](CS)C(=O)N1CCC[C@H]1C(=O)O [Captopril (Capoten)] | – | 103% | 106% | 102% | 102% | 97.7% | 97.8%
CCOc1ccn(-c2ccc(F)cc2)c(=O)c1C(=O)Nc1ccc(Oc2ccnc(N)c2Cl)c(F)c1 | 42% | 69.1% | 82.8% | 11.3% | 6.04% | 20.9% | 28.1%
O=C(CCCCCCNC(=O)c1cnc(N(c2ccccc2)c2ccccc2Cl)nc1)NO [Citarinostat (ACY-241)] | 47.4% | 8.12% | 20.9% | 2.1% | 1.84% | 0.7% | 1.25%
CNC(=O)c1ccccc1Oc1nc(Nc2cc(OC)c(OC)c(OC)c2)ncc1Br | 90.6% | 52.5% | 55.3% | 8.58% | 5.16% | 11.6% | 19%
CC1(C)CC[C@]2(C(=O)O)CC[C@]3(C)C(=CC[C@@H]4[C@@]5(C)CC[C@H](O[C@@H]6O[C@H](C(=O)O)[C@@H](O)[C@H](O[C@@H]7OC[C@@H](O)[C@H](O)[C@H]7O)[C@H]6O)C(C)(C)[C@@H]5CC[C@]43C)[C@@H]2C1 [Momordin Ic] | 88.8% | 103% | 108% | 110% | 103% | 97.2% | 96.6%
Cn1cc(-c2ccc(F)c(C(F)(F)F)c2)nc1C1CCN(c2ncnc3[nH]ncc23)CC1 | 86% and 80.8% | 88.3% and 83.6% | 96.6% and 99.4% | 92.3% and 80.4% | 95.3% and 97.3% | 85.9% and 77.1% | 92.6% and 79.5%
COc1cc(-c2cc(-c3ccc(N4CCNCC4)cc3)cnc2C)cc(OC)c1OC | 31.1% | 46.2% | 46.9% | 37.1% | 31.9% | 17.7% | 29.3%
O=C(NC1CCNCC1)c1n[nH]cc1NC(=O)c1c(Cl)cccc1Cl | 26.4% and 27.1% | 13.2% and 15.4% | 6.7% and 6.57% | 3.09% and 4.11% | 0.56% and 0.84% | 5.65% and 5.71% | 17.9% and 18%
CCNC(=O)C#Cc1ccc2c(C(=Nc3ccc(CN(C)C)cc3)c3ccccc3)c(O)[nH]c2c1 | 53.4% | 26.7% | 25.1% | 4.97% | 7.91% | 11.9% | 17.2%
Cc1cc(N2C[C@@H](C)N[C@@H](C)C2)ncc1-c1ccc(-c2nc3c(ccn3C)c(=O)[nH]2)cc1 | 59% | 79.6% | 76.4% | 0.95% | 1.53% | 5.67% | 3.85%
CC(=O)Oc1cc(C)c(OC(C)=O)c2ccccc12 [Menadiol Diacetate] | 95.2% | 49.6% | 53.5% | 15.3% | 7.05% | 5.63% | 11.2%
COc1cc2/c(=N/c3ccc(Br)cc3F)nc[nH]c2cc1OCC1CCN(C)CC1 [Vandetanib (ZD6474)] | 41% | 83% | 97.2% | 57.6% | 68.6% | 77.3% | 75.4%
Cc1cnc(-c2cnc(NCCNc3ccc(C#N)cn3)nc2-c2ccc(Cl)cc2Cl)[nH]1 | 63.6% and 69.4% | 96.3% and 94.4% | 119% and 126% | 87.2% and 98.8% | 103% and 110% | 95.8% and 99.6% | 124% and 133%
